Assay outcomes: PubChem, National Center for Advancing Translational Sciences (NCATS)
SMN2 splice enh: enhancers of SMN2 splice variant expression | HEK293 SMN2-luciferase splicing reporter, luminescence, 30-36 h | Potency, µM (series often up to 46.1 µM), inactives show top-dose activity change, positive = activation, usual class: activators | hit rate 2.8% among 210,000; further: % of control where 0% means no effect; nearly all actives have a fitted effect of over 55% in size
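HEK293 cells carry an SMN2 minigene-luciferase reporter in which exon 7 inclusion puts luciferase in frame. Cells were seeded at 2000 cells/well, attached for 10-12 hours, then exposed to compounds for 30-36 hours at 37C before ONE-Glo luminescence.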
NPC1 prom act: activators of NPC1 promoter. Huh7 NPC1 promoter luciferase reporter, 24 h. Potency, µM (doses to about 9.22 µM), without a hit: top-dose activation, most hits filed as activators. hit rate 2.4% among 320,000; further: % of control where 0% means no effect; nearly all actives have a fitted effect of over 60% in size
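Cells: Huh7 expressing luciferase under the NPC1 promoter, 1500/well. Seeded 2 h, compound added, incubated 24 h at 37 °C. Luciferase reagent, 10 min ambient, then luminescence.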
ELG1 genotoxic: genotoxicity induction in ELG1-luciferase HEK293T cells. HEK293T ELG1-luciferase reporter, luminescence, 16 h. Potency, µM (titrated, usually from 46 µM), for inactives: at the highest dose activity change, positive = activation, hits mostly activators. hit rate 1.3% among 330,000; further: % of control where 0% means no effect; nearly all actives have a fitted effect of over 60% in size
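After overnight (16 hr) compound treatment at 37 °C, ELG1-luciferase HEK293T cells were lysed with ONE-Glo; luminescence quantified 30 min later at room temperature.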
Rab9 promoter act: activates the Rab9 promoter. Potency, µM (titrated, usually from 9.22 µM), without a hit: at the highest dose activation, negative = inhibition, hits mostly activators. hit rate 2.8% among 320,000. AID 485297. Huh7 Rab9 promoter-luciferase reporter, luminescence, 24 h; further: % of control where 0% means no effect; nearly all actives have a fitted effect of over 60% in size
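Using Huh7 cells stably transfected with Rab9 promoter–luciferase, compounds were incubated 24 h at 37 °C, 5% CO2; luciferase luminescence was read 10 min after reagent addition.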
FLuc counter: counter-screen for miR-21 project: firefly luciferase inhibitors or activators | P08659 | purified FLuc, Km substrates, luminescence inhibition | Potency, µM (top dose mostly 57.5 µM), for the others: at the top dose activity change, negative = inhibition, hits mostly inhibitors | hit rate 6.9% among 360,000 | AID 588342;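 further: plate controls were vehicle for no effect and reference inhibitor for full effect; nearly all actives have a fitted effect of over 55% in size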
Target sequence (P08659 whole entry, looked up): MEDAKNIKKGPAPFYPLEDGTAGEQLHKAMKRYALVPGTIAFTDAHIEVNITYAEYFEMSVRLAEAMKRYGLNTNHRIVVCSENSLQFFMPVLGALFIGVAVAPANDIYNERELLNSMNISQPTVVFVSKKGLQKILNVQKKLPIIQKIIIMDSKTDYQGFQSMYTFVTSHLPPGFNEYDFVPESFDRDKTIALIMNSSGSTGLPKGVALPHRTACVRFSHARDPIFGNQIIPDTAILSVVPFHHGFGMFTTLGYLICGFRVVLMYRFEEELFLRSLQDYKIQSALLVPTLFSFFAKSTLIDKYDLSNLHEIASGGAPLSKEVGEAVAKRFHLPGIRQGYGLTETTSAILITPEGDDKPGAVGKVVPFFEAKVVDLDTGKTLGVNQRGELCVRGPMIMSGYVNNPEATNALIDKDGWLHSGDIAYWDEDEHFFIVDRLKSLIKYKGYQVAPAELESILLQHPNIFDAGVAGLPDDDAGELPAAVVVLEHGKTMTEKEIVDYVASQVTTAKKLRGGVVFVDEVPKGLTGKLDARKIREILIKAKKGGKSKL
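Purified P. pyralis luciferase, 10 nM final, with Km-level 10 uM D-luciferin and 10 uM ATP in 50 mM Tris acetate pH 7.5, 10 mM Mg acetate, 0.01% Tween-20, 0.05% BSA; 6-point qHTS titration about 60 µM downward; luminescence read.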
* marks the source's active call; other numbers are inactive results; ? = inconclusive; . = not tested or not shown; [ ] = remark or other dose. Rows were chosen to be rich in hits. Some 7.4% of all compounds tested hit in one or more screens of this group. The call rests on the fitted dose curve; in most records, active means well fitted curve in the direction sought with a large enough effect; inconclusive means small, poorly fitted or top-dose-only effect, or another doubt; inactive means no such curve, though single readings can be large; an effect the other way counts as inactive or inconclusive. Potency means the concentration at half of the fitted maximal effect.

SMILES | SMN2 splice enh | NPC1 prom act | ELG1 genotoxic | Rab9 promoter act | FLuc counter
O=C(Nc1ccccc1)Nc1ccc(Cl)c(S(=O)(=O)N2CCOCC2)c1 | -20% | -9% | -11% | -8% | ?
COCCCN=C1NN=C(c2cc(C)n(-c3ccccc3F)c2C)CS1 | 16% | ? | -9% | 0.32µM* | 2.4µM*
CC1(C)CNC(=O)c2sc(NC(=O)c3ccccc3)nc2C1 | 11µM* | ? | 16% | ? | ?
Cn1c(=O)n(-c2ccc3c(c2)OCO3)c2nc(-c3ccccc3)nc(C(N)=O)c21 | 0% | . | . | . | -9%
Clc1nc2c(ccc3ccccc32)[nH]1 | . | ? | 11% | ? | ?
O=c1c2cnn(-c3ccccc3)c2ncn1Cc1cccnc1 | -10% | 2% | -7% | -7% | -2%
CC(=O)c1cccc(NC(=O)C(=O)Nc2cccc3ccccc23)c1 | . | ? | 16% | 2.5µM* | ?
COc1ccc(-c2cc(C(=O)NCc3ccco3)c3ccccc3n2)c(OC)c1 | . | -4% | -13% | 0% | ?
CC(C)(Oc1ccc(CCNC(=O)c2ccc(-c3ccc(Cl)cc3)o2)cc1)C(=O)O | -6% | -2% | -6% | 1% | 24µM*
COc1ccc(SCc2cc(=O)c3cc(Cl)ccc3[nH]2)cc1 | . | . | . | . | 4%
CNS(=O)(=O)c1cn(CC(=O)Nc2cccc(C(F)(F)F)c2)cc1S(=O)(=O)NC | . | . | . | . | 0%
COc1ccc(NC(=O)Nc2ccccc2C(N)=O)cc1 | 10% | -6% | 7% | 1% | 5.4µM*
C/C=C\C=C/C(=O)Nc1cccc(C2=NOC3(C2)C[C@H](C(N)=O)N(C(=O)Cc2ccc([N+](=O)[O-])cc2)C3)c1 (stereo partly drawn) | . | -1% | 8% | 1% | 21µM*
CN(C)CCC[C@@H]1c2ccccc2Oc2ccc(C(F)(F)F)cc21 | -5%[9.22 µM] | . | . | . | .
Cc1cc(C)cc(-n2c(SCC(=O)N3CCC(C)CC3)nc3c([nH]c4ccccc43)c2=O)c1 | . | . | . | . | -2%
N#C/C(=N/Nc1ccc([N+](=O)[O-])cc1)C(=N)N1CCCCC1 | 3.2µM* | 1µM* | ? | 0.56µM* | 9.5µM*
O=C(N/N=C/c1cccnc1)c1cccc(Br)c1 | . | 2% | 5% | 20% | ?
O=C(O)c1ccccc1Nc1ccccc1C(=O)O | -4% | 6% | 4% | 9% | 0%
COc1ccc(-c2noc(-c3cccs3)n2)cc1OC | . | 1.3µM* | ? | 1.6µM* | 2.4µM*
O=C(NNC(=O)c1cc2ccccc2o1)c1ccncc1 | . | . | 4% | . | .
Cc1cc(C(=O)CSc2nc3ccc(Cl)cc3[nH]2)c(C)n1CC1CCCO1 (stereo not drawn) | -82% | -2% | -8% | -4% | ?
COC(=O)[C@@]1(Cc2ccccc2)[C@H]2c3cc(C(=O)N4CCCC4)n(CCO)c3C[C@H]2CN1C(=O)c1ccccc1 | -3% | . | . | . | .
CCOC(=O)N/N=C/c1ccc(Oc2ccccc2)cc1 | ? | ? | 15% | ? | 19µM*
O=C(Nc1nccs1)c1ccc(NC(=O)C2CC=CCC2C(=O)O)cc1 (stereo not drawn) | -10% | 6% | 1% | 17% | 17µM*
COc1ccccc1/C=C/C=N/n1c(-c2ccc(C)cc2)n[nH]c1=S | -14% | 0% | -1% | -4% | ?
SMILES | SMN2 splice enh | NPC1 prom act | ELG1 genotoxic | Rab9 promoter act | FLuc counter
COc1ccc(-c2cn(CC3CCCCC3)nn2)cc1 | . | 4µM* | ? | 2.8µM* | ?
CCOc1ccccc1CNC(=O)Cn1cc2c(n1)-c1c(oc(C(=O)N3CCCC3)c1C)CC2 | . | . | . | . | 3%
CCCCCn1c(=O)[nH]c2cc(C(=O)NCc3ccc(OC)cc3)ccc2c1=O | -3% | . | . | . | 0%
CCSc1ncnc2c1sc1nc3c(cc12)COC(C)(C)C3 | 13µM* | 3.5µM* | ? | 2.8µM* | 2.7µM*
Nc1ncnc2nc(Cl)[nH]c12 | 2% | . | . | . | .
O=C(Nc1ccc(-c2csc(-c3ccccc3)n2)cc1)c1ccccc1Cl | -1% | -4% | -2% | 1% | ?
Cc1cc(/C=N/NC(=O)C(=O)NCc2ccccn2)c(C)n1-c1ccccc1 | 21% | 0% | ? | -3% | 2.7µM*
COc1ccc(C(=O)COc2cccc(NC(=O)c3ccco3)c2)cc1 | -10% | -2% | -7% | -1% | 15µM*
Cc1cc(C)n(-c2nc(NC(C)(C)C)nc(NC(C)(C)C)n2)n1 | -49% | -1% | -4% | -4% | 0%
O=C(NCCc1ccc(Cl)cc1)c1n[nH]c2ccccc12 | 12% | 23% | 5% | ? | ?
Cc1cc(N2CCN(C)CC2)nc2ccc(NC(=O)Nc3ccccc3Br)cc12 | . | . | . | . | 1.5µM*
CC(C)(CN)CN | -5%[9.22 µM] | . | . | . | .
C/C(=N/NC(=O)c1ccccc1)C(=O)O | . | 3.5µM* | ? | 3.5µM* | 3.4µM*
Cc1ccc2nc(-c3ccc(SCC(=O)Nc4nc(C)cs4)nc3)[nH]c2c1 | 6.3µM* | 3.5µM* | ? | 2.8µM* | 0.54µM*
O=C(Nc1ccccc1)C1Cc2ccccc2CN1C(=O)c1ccco1 (stereo not drawn) | 14% | 9% | 16% | 14% | 19µM*
CC(C)c1cc(-c2nc(-c3ccccc3)no2)n[nH]1 | . | . | . | . | 1.7µM*
Nc1ncccc1OCc1ccc(Br)cc1 | ? | ? | 14% | 2.2µM* | 17µM*
COc1ccc(-n2cc(CNCCc3cscn3)c(-c3ccccc3Cl)n2)cc1 | . | -1% | -2% | 0% | 24µM*
Cc1ccc(NC(=O)Cc2c(C(=O)O)n(C)c3ccccc23)cc1F | . | -1% | 1% | 2% | ?
CCOc1ccccc1N/C=C(\C#N)c1nc2ccccc2n1C | 3% | -7% | 13% | 1% | -17%
NNc1ccc(Cl)c(C(=O)O)c1 | . | 1.3µM* | ? | 1.3µM* | 12µM*
Cn1cccc1C(=O)C(=O)Nc1cc(Cl)cc(Cl)c1 | -4% | ? | 25% | ? | ?
CCCC[C@@H]1C[C@H]1C(NS(=O)(=O)c1cccc2cccnc12)c1ccc(-c2ccccc2)cc1 (stereo partly drawn) | -7% | . | . | . | .
Cc1ccc(C(=O)Nc2sc3c(c2C#N)CCCCC3)cc1C | ? | 2.2µM* | ? | 3.2µM* | ?
CCCCCC(O)/C=C/C=C\CCCCCCCC(=O)O (stereo not drawn) | 2% | . | . | . | .
SMILES | SMN2 splice enh | NPC1 prom act | ELG1 genotoxic | Rab9 promoter act | FLuc counter
Cc1ccc(Sc2ncccc2C(=O)NCc2cc([N+](=O)[O-])ccc2O)c(C)c1 | . | 4µM* | ? | 4µM* | 8.5µM*
Cc1ccc(N/C=C2/Sc3ccccc3NC2=O)cc1 | ? | ? | ? | 3.2µM* | 1.9µM*
Cc1ccc(NC(=O)CN2CCN(C(=O)c3ccco3)CC2)cc1 | . | -6% | 0% | -4% | -2%
Clc1cccc(CNc2ncnc3c2nc2n3CCCC2)c1 | . | . | . | . | -2%
CCN(CC)S(=O)(=O)c1nnc(NC(=O)c2ccccc2Cl)s1 | . | . | . | . | -3%
CCOC(=O)CCCCN(Cc1ccccc1F)S(=O)(=O)c1ccc(F)c(C(=O)Nc2cc(Cl)cc(Cl)c2)c1 | . | . | . | . | -4%
